Laboratory results from the supplement of paper PMC11006884.
The full data set covers some 6,500 targets. This sample favours those with a hit. About 2% of all pairs of compound and target were hits. Values without a mark were called inactive.

Compound: COC(=O)C#Cc1ccccc1 [methyl 3-phenylpropiolate]
Test: log2 ratio of iodoacetamide-alkyne labeling of the cysteine site, DMSO over compound (competition); higher = stronger covalent engagement of the cysteine by the compound, active = 1 or more
Details: 500 µM; treatment time 1 h; system: HEK293T cell lysate
How it was run: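 Reporter intensities give each cysteine's log2 competition ratio as the mean of control channels over the mean of compound channels. The samples were HEK293T lysate (2 mg/mL) given vehicle or electrophile (500 µM, 1 h, ambient temperature), then iodoacetamide alkyne (1 h), followed by click coupling to sCIP-TMT reagents, pooling, trypsin digestion overnight at 37 °C, streptavidin enrichment, acid elution, Orbitrap Eclipse LC-MS/MS with FAIMS and FragPipe quantification. Duplicate channels and three replicates were run, and cysteines quantified in only one replicate were discarded.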

| Target | log2 ratio of iodoacetamide-alkyne labeling |
| --- | --- |
| DAZAP1 C39 (UniProt Q96EP5) | 0.0955 |
| PDLIM5 C446 (UniProt Q96HC4) | 0.0755 |
| LUZP1 C594 (UniProt Q86V48) | 1.19 (active) |
| ZFR C974 (UniProt Q96KR1) | 0.302 |
| HEATR3 C173 (UniProt Q7Z4Q2) | 0.137 |
| UniProt Q8NFC6_C686 | 0.47 |
| NCAPG C202 (UniProt Q9BPX3) | 0.0426 |
| NOC3L C683 (UniProt Q8WTT2) | 0.191 |
| ATPAF1 C321 (UniProt Q5TC12) | 0.464 |
| UniProt Q96BD8_C10 | 0.363 |
| ATRIP C74 (UniProt Q8WXE1) | 0.563 |
| RPL36AL C72 (UniProt Q969Q0) | 0.0561 |
| TMEM192 C266 (UniProt Q8IY95) | 0.418 |
